Holding throughout (experiment): NCI-60 one-dose screen, 48 h (100 = growth as untreated, 0 = no growth, -100 = all killed)
What all share (conditions): 10 µM unless noted

For assay [1], the system named is DU-145 prostate.
The subject of assay [2] is K-562 leukemia.
Assay [3] has as its system MALME-3M melanoma.
Assay [4] has as its system MDA-MB-231 breast.
Assay [5] relates to RXF 393 renal.
Assay [6] has as its system SF-268 CNS.
Assay [7] relates to SF-295 CNS.
For assay [8], the system named is SF-539 CNS.
The subject of assay [9] is UACC-257 melanoma.
Assay [10] relates to M14 melanoma.

SMILES strings stand for the structures. This is part of a sample that, as a whole, favours compounds with a hit. Of some 83,000 tested, about 20% had one in any assay.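 Interpretation: 100, growth as untreated; towards 0, rising growth inhibition; 0, no net growth; 0 to -100, cell death. Compounds scoring below 10 were considered active.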 Unmarked numbers belong to inactive results. Activity calls are given as the source filed them.

With `O=c1oc2ccccc2cc1-c1csc(N=Nc2c(O)[nH]c3ccc(Br)cc23)n1`, the growth in [1] is 109%; in assay [2] it was 111%; in assay [3] it was 99%; in [4] it was 95.6%; in assay [5], 115%; in assay [6], 101%. Besides, the growth in assay [7] was 101%; in [8] it was 99.5%; in assay [9], 97.3%; in [10], 105%.
On to `O=C(NC1CC1)c1cc2n(n1)CC(c1ccccc1)N2` (stereo not given), for which the growth was 107% in [1]; 103% in assay [2]; 104% in assay [3]; 91.3% in assay [4]; 95.6% in assay [5]; 95.2% in assay [6]. Besides, the growth is 91.8% in assay [7], 96.3% in assay [8], 98.3% in [9] and 101% in assay [10].
Turning to `COc1cc(/C=C/c2cc(/C=C/c3ccc(O)c(OC)c3)n(-c3ccccc3)n2)ccc1O`, the growth was -45.7% (active) in [1]; -15.5% (active) in assay [2]; -39% (active) in assay [3]; 5.23% (active) in assay [4]; -70% (active) in assay [5]; -12.5% (active) in [6]. Besides, the growth is -71.5% (active) in assay [7], -39.8% (active) in [8], 16% in assay [9] and -56% (active) in assay [10].
As for `CC(C)NCC(O)COc1ccc(CCOCC2CC2)cc1` (stereo not given), the growth in [1] is 111%; in assay [2], 97.6%; in assay [3] it was 103%; in assay [4], 99.6%; in assay [5], 97.1%; in assay [6], 108%. For the same molecule, the growth was 108% in assay [7], 107% in assay [8], 108% in assay [9] and 96.6% in [10].
For `COc1ccc(-c2[nH]ncc2Nc2cc(OC)c(OC)c(OC)c2)cc1`, the growth in assay [1] is 46.5%; in assay [2] it was 57.2%; in assay [3] it was 44.1%; in assay [4] it was 53.3%; in [5], 20.5%; in [6], 53.1%. The growth in [7] was 13%; in assay [8] it was 1.83% (active); in assay [9], 66.5%; in assay [10], 31.1%.
`Cc1ccc(S(=O)(=O)N2CCc3ccc(O)c4c3C2Cc2cc(Cl)ccc2-4)cc1` (stereo not given): the growth in assay [1] is 85.5%; in assay [2], 24.7%; in [3], 57%; in [4], 82.4%; in [5], 71%; in assay [6] it was 61.9%. Moreover, the growth is 84.7% in assay [7], 58.2% in assay [8], 63.4% in assay [9] and 68.7% in [10].
For the molecule `C[C@@H](Oc1cc(-c2cnn(C3CC4(CNC4)C3)c2)cnc1N)c1c(Cl)ccc(F)c1Cl`, the growth in assay [1] was 46.6%; in assay [2], 5.12% (active); in assay [3], 48.5%; in [4], 37.9%; in [5], 21.7%; in [6], 39.6%. The growth in [7] is 24.5%; in assay [8], 28.9%; in [9] it was 8.56% (active); in [10], 30.2%.
For `O=C1c2ccccc2-c2cn(Cc3ccccc3)c3cccc(c23)C1c1cccnc1` (stereo not given), the growth was 60.7% in assay [1]; 26.8% in assay [2]; 38.9% in [3]; 52.4% in assay [4]; 57.9% in assay [5]; 58% in [6]. The growth in [7] was 25.9%; in assay [8], 54.7%; in assay [9], 55%; in [10], 48.4%.
On to `CCCCCCCCCCCCCCn1c2ccccc2c2c3c(c4c5cc(OC)ccc5oc4c21)C(=O)NC3=O`, for which the growth is 111% in assay [1]; 111% in [2]; 115% in assay [3]; 111% in assay [4]; 122% in [5]; 99.8% in assay [6]. For the same molecule, the growth in assay [7] was 104%; in assay [8], 97%; in assay [9], 102%; in assay [10] it was 101%.
For `COc1ccc(/C=C2\Oc3cc(C)c(Cl)cc3C2=O)cc1OC`, the growth was 104% in [1]; 86.6% in assay [2]; 99.7% in [3]; 102% in assay [4]; 111% in assay [5]; 102% in assay [6]. The growth in assay [7] is 95.7%; in assay [8] it was 92.7%; in [9], 101%; in assay [10] it was 96.3%.
Consider `O=C1/C(=C/c2ccc(Cl)cc2)CN(Cc2cn(CCCNc3ccnc4cc(Cl)ccc34)nn2)C/C1=C\c1ccc(Cl)cc1`, for which the growth in assay [1] is -11.6% (active); in assay [2], 0.972% (active); in assay [3] it was -64.6% (active); in assay [4] it was -58.4% (active); in assay [5] it was -97.6% (active); in [6], -84.7% (active). Moreover, the growth in assay [7] was -56.1% (active); in assay [8], -91.5% (active); in [9], -69.4% (active); in assay [10] it was -64.9% (active).
Regarding `CC1SC(c2cccc(Oc3ccccc3)c2)N(CCc2cccs2)C1=O` (stereo not given), the growth was -6.09% (active) in assay [1]; 9.44% (active) in assay [2]; -72.7% (active) in assay [3]; -47.5% (active) in assay [4]; -90.6% (active) in assay [5]; -5.54% (active) in assay [6]. The growth in assay [7] was -35.6% (active); in assay [8] it was -82.3% (active); in assay [9], -45.1% (active); in assay [10] it was -74% (active).
`O=c1oc2ccccc2cc1-c1csc(N/N=C/c2cc3ccccc3nc2Cl)n1`: the growth in assay [1] is 87.6%; in assay [2] it was 108%; in assay [3], 103%; in assay [4] it was 79.1%; in [5], 111%; in assay [6], 106%. The growth in [7] was 97.8%; in [8] it was 96.1%; in [9], 115%; in assay [10] it was 115%.
`Cn1c2c(cc(S(=O)(=O)c3ccccc3)c1=O)CCc1c-2cnn1-c1cccc(Cl)c1`: the growth in assay [1] was 135%; in assay [2], 73.3%; in [3], 87.4%; in [4], 98.3%; in assay [5], 93.4%; in [6], 106%. Further, the growth in assay [7] is 80.3%; in assay [8], 83.1%; in assay [9], 79.7%; in [10] it was 98%.
With `COc1cccc(-c2ccc3c(c2)C2CCN(Cc4ccccc4)C3C2)c1` (stereo not given), the growth is 95.6% in [1]; 22.7% in assay [2]; 62.8% in [3]; 88.8% in [4]; 98% in [5]; 86.9% in assay [6]. Further, the growth in assay [7] was 81.2%; in assay [8], 85.1%; in [9], 78.7%; in assay [10], 72.2%.
As to `COC(=O)C1C2CC3c4[nH]c5cc(OC)ccc5c4CCN3CC2CC(OC2CCCCO2)C1OC` (stereo not given), the growth in [1] is 111%; in assay [2] it was 95.2%; in assay [3], 104%; in [4], 96.8%; in [5] it was 104%; in assay [6] it was 101%. The growth in [7] is 102%; in assay [8], 97.6%; in [9] it was 98.6%; in assay [10] it was 103%.
Regarding `O=C(O)c1ccccc1Oc1cc(-c2ccco2)nc(OCCBr)n1`, the growth was 104% in assay [1]; 100% in assay [2]; 99.1% in assay [3]; 105% in [4]; 135% in assay [5]; 98.7% in [6]. Besides, the growth is 95.1% in [7], 105% in assay [8], 97.8% in assay [9] and 104% in assay [10].
Take `Cc1c(C(=O)Nc2nc(-c3ccccc3)cs2)nnn1-c1cccc2ccccc12`: the growth in assay [1] is 64.7% [50 µM]; in [2], 30.5% [50 µM]; in assay [3], 55.4% [50 µM]; in assay [4], 68.7% [50 µM]; in [5] it was 89.1% [50 µM]; in assay [6], 72.5% [50 µM]. Besides, the growth in assay [7] is 37.2% [50 µM]; in [8] it was 69.2% [50 µM]; in assay [9] it was 44.9% [50 µM]; in assay [10] it was 64.7% [50 µM].
As to `CCN1C(=O)C2(Nc3ccccc3S2)c2cc(C)ccc21` (stereo not given), the growth in assay [1] is 101%; in assay [2] it was 108%; in assay [3], 84.1%; in assay [4] it was 105%; in [5] it was 93.7%; in assay [6], 98.2%. The growth in assay [7] was 101%; in [8] it was 94.4%; in assay [9], 101%; in assay [10] it was 92.6%.
On to `COc1ccc(C2SC(C)C(=O)N2CCc2cccs2)cc1OC` (stereo not given), for which the growth is 93.3% in assay [1]; 62.3% in [2]; 119% in [3]; 73.2% in assay [4]; 86.1% in assay [5]; 89.2% in assay [6]. For the same molecule, the growth in [7] is 75.5%; in assay [8] it was 94.1%; in [9], 75.7%; in assay [10] it was 121%.

Values taken from PubChem BioAssay (NCI).
